This is one part of a sample in which hits are shown more often than they occur.
BL2 CD40 inh: CD40 pathway inhibition in BL2 cells. BL2 NF-kB luciferase reporter, CD40L-induced, 4 h. inhibition, % at 10 µM. 83,000 tested, 0.94% active. AID 1053188;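 active = mean inhibition of at least 50% with a set share of replicates also reaching that level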;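 also: 0% = neutral control wells and 100% = IKK inhibitor VII at 50 µM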
Active calls of the source: *; ! = not active in a repeat; [ ] = another dose, or the depositor's remark.

SMILES	BL2 CD40 inh
O=C1NC2c3c(Cl)sc(Cl)c3C(=O)C2O1 (stereo unspecified)	56*
O=C(C[C@H]1CC[C@H]2[C@@H](COC[C@H](O)CN2S(=O)(=O)c2ccc(Cl)cc2)O1)NCCN1CCCCC1	20
CC(C)NC(=O)N1C[C@@H]2[C@H](c3ccccc31)[C@H](CO)N2Cc1ccccn1	-9[25 µM]
CC(=O)Nc1ccc([N+](=O)[O-])cn1	-2
C[C@@H]1CN([C@@H](C)CO)C(=O)c2cc(NC(=O)Nc3ccc(F)cc3)ccc2O[C@@H]1CN(C)S(=O)(=O)c1ccc(Cl)cc1	14
Cc1ccc(S(=O)(=O)N(C)C[C@H]2OCCCC[C@H](C)Oc3ccc(NS(=O)(=O)c4ccc(Cl)cc4)cc3C(=O)N([C@@H](C)CO)C[C@@H]2C)cc1	7
C[C@H](CO)N1C[C@H](C)[C@@H](CN(C)S(=O)(=O)c2ccc(F)cc2)OCc2ccccc2-c2ccccc2C1=O	5
CC(C)NC(=O)Nc1ccc2c(c1)CC(=O)N(C)C[C@H](C)[C@@H](CN(C)C(=O)OC(C)(C)C)O2	5
Cc1ccc(-c2ccc([C@H]3[C@H](CO)N4C(=O)CN(C(=O)NC(C)C)C[C@@H]34)cc2)cc1	-14[25 µM]
COc1ccc(CN(C)C[C@H]2Oc3ccc(NC(=O)Nc4c(C)noc4C)cc3C(=O)N([C@H](C)CO)C[C@H]2C)cc1	-7[25 µM]
CNC[C@H]1OCc2ccccc2-c2c(n(C)c3ccccc23)C(=O)N([C@@H](C)CO)C[C@@H]1C	-5
O=C(CN1C(=O)c2cccc([N+](=O)[O-])c2C1=O)OCC(=O)N1CCCCC1	61*
C=C[C@@]1(C)CC(=O)[C@]2(O)[C@@]3(C)[C@@H](O)CCC(C)(C)[C@@H]3[C@H](O)[C@H](OC(=O)CCCN3CCN(C)CC3)[C@@]2(C)O1	-13[25 µM]
O=C(Nc1cccc2ncccc12)c1cc2ccccc2o1	-10
COc1ccc2cc3c(N)nn(C(=O)c4cccc(F)c4)c3nc2c1	-1
c1ccn2cc(-c3ccc4c(c3)OCCO4)nc2c1	67*
C[C@@H]1CCCCO[C@@H](CN(C)CC2CCCCC2)[C@H](C)CN([C@@H](C)CO)C(=O)c2cc(NC(=O)Nc3ccc(C(F)(F)F)cc3)ccc2O1	18
C[C@@H]1CN([C@H](C)CO)C(=O)c2c(c3ccccc3n2C)-c2ccccc2CO[C@H]1CN(C)C(=O)Nc1cccc(Cl)c1Cl	54*[25 µM]
O=C(Nc1ccc(C(F)(F)F)cc1)Nc1ccc2c(c1)[C@H]1C[C@@H](CC(=O)N3CCc4ccccc4C3)O[C@H](CO)[C@H]1O2	50*[25 µM]
C[C@H]1CN(C)C(=O)c2cccc(N(S(C)(=O)=O)S(C)(=O)=O)c2O[C@H]1CN(C)C(=O)OC(C)(C)C	5
CC(C)NC(=O)N(C)C[C@H]1Oc2ccc(NS(C)(=O)=O)cc2CC(=O)N(C)C[C@@H]1C	0
O=C(COC(=O)c1cccs1)c1ccc2c(c1)OCCO2	113*
O=C(CCl)N=c1sccn1Cc1ccc(Cl)cc1Cl	89*
COc1ccccc1-c1cn(CC[C@@H]2CC[C@H](NC(=O)C3CCCC3)[C@@H](CO)O2)nn1	-2
C[N+](C)(C)CCC(=O)N1C/C(=C/c2ccccc2)C(=O)/C(=C\c2ccccc2)C1	-60
SMILES	BL2 CD40 inh
CC(C)C(NC(=O)CN1C(=O)c2ccccc2S1(=O)=O)C(C)C	-1
C[C@@H]1CN([C@H](C)CO)C(=O)c2cc(NS(=O)(=O)c3cccs3)ccc2O[C@@H](C)CCCCO[C@H]1CN(C)Cc1ccc(Cl)c(Cl)c1	56*[25 µM]
Cn1c(CO)nc2cc(N)ccc21	50*
CN1C(=O)c2cc(NC(=O)c3cccc(C(F)(F)F)c3)ccc2OC[C@@H]2O[C@H](CC(=O)NCCN3CCCC3)CC[C@@H]21	7[25 µM]
CCN(CC(=O)Nc1ccc(NC(C)=O)cc1)C(=O)C1CCCN(C(=O)c2ccc(Cl)cc2)C1 (stereo unspecified)	28*
C[C@@H]1CN([C@H](C)CO)C(=O)c2c(c3ccccc3n2C)-c2ccccc2CO[C@@H]1CN(C)C(=O)Nc1ccc(-c2ccccc2)cc1	-13
CO[C@H]1CN(C)C(=O)c2ccc(NS(=O)(=O)c3ccc(C)cc3)cc2OC[C@H](C)N(C)C[C@@H]1C	2[25 µM]
C[C@@H]1CN([C@@H](C)CO)C(=O)c2c(c3ccccc3n2C)-c2ccccc2CO[C@H]1CN(C)Cc1cccc(F)c1	27
C[C@H]1CN([C@@H](C)CO)S(=O)(=O)c2ccc(C#CCN(C)C)cc2O[C@@H]1CN(C)C(=O)CN(C)C	-2[25 µM]
CCOC(=O)c1nc(C)[nH]c1C(=O)OCC	-2
COCc1nnc(NC(=O)C2CC(=O)N(c3ccc(C)c(Cl)c3)C2)s1 (stereo unspecified)	1
C[C@H](CO)N1C[C@H](C)[C@@H](CN(C)Cc2ccc(Oc3ccccc3)cc2)Oc2c(NC(=O)c3ccncc3)cccc2C1=O	34
c1ccc(-c2cccc(-c3ccccn3)n2)nc1	10
Cn1cnc([N+](=O)[O-])c1Oc1ccccc1	12
N#C[C@H]1[C@@H](c2ccc(C#CC3CC3)cc2)[C@@H](CO)N1C(=O)c1cccc(F)c1	2
Cc1ccc(NC(=S)NNC(=S)Nc2ccc(C)cc2)cc1	-42
Cc1ccc(NC(=O)CNC(=O)c2ccc(Oc3ccccc3)cc2)nc1	-20
C[C@@H]1CN([C@H](C)CO)C(=O)c2ccccc2-c2ccccc2CO[C@@H]1CN(C)Cc1ccccc1C(F)(F)F	83*[25 µM]
CC(C)OCCCNC(=O)c1ccncc1	9
O=S(=O)(Nc1ccc(-c2nc3ccccc3o2)cc1)c1ccccc1	-35
CN1C(=O)c2cc(NS(C)(=O)=O)ccc2OC[C@@H]2O[C@@H](CC(=O)N3CCOCC3)CC[C@@H]21	-9[25 µM]
COc1cccc(-c2ccc(C3[C@@H]4CN(Cc5cccc(F)c5)C[C@H]3N4)cc2)c1 (stereo partly specified)	60*!
C=CCOc1ccc2c(c1)CCC1C2CCC2(C)C(O)C(O)CC12 (stereo unspecified)	-111
CCCNC(=O)N1[C@H](CO)[C@H]2c3ccccc3N(C)C[C@H]21	4[25 µM]
COc1ccc2c3c([nH]c2c1)[C@@H](CO)N(C(=O)NC(C)C)CC31CCN(C(=O)C2CCCCC2)CC1	-12[25 µM]
SMILES	BL2 CD40 inh
CN(C)C(=O)[C@@H]1[C@@H](CO)[C@@H]2Cn3c(cccc3=O)[C@H]1N2CC1CCCC1	2[25 µM]
Cc1ccc(S(=O)(=O)Nc2cccc3c2O[C@@H](CN(C)C(=O)Nc2ccc(C(F)(F)F)cc2)[C@H](C)CN([C@H](C)CO)C3=O)cc1	-3[25 µM]
C[C@@H]1CN([C@@H](C)CO)C(=O)Cc2cc(NC(=O)Nc3ccc(C(F)(F)F)cc3)ccc2O[C@H]1CN(C)Cc1ccccc1	-4
C[C@H](CO)N1C[C@H](C)[C@@H](CN(C)Cc2ccccc2)OCc2ccccc2-c2ccccc2C1=O	7
CS(=O)(=O)Nc1ccc2c(c1)[C@@H]1C[C@@H](CC(=O)NC3CCCC3)O[C@H](CO)[C@@H]1O2	-1[25 µM]
Cc1ccccc1S(=O)(=O)NCC[C@H]1CC[C@@H](NC(=O)C2CCCC2)[C@H](CO)O1	1
O=S(=O)(c1cccc2cnccc12)N1CCCNCC1	-6[25 µM]
CCCCC[C@H](O)/C=C/[C@@H]1[C@@H](C/C=C\CCCC(=O)O)[C@H]2CO[C@@H]1C2	15
O=C(CNC(=O)C1CCCCC1)OCC(=O)c1ccc(F)cc1	-9
CNc1ccc(C(=O)c2ccccc2C(=O)O)cc1[N+](=O)[O-]	1
CC(=O)N(C)C[C@H]1Oc2ccc(N(C)C)cc2CC(=O)N(C)C[C@@H]1C	6
COc1ccc(C(=O)Nc2cccc(OC(=O)c3ccco3)c2)cc1	-26
O=C(Cc1ccncc1)Nc1ccc2c(c1)[C@@H]1C[C@H](CC(=O)NC3CCCC3)O[C@H](CO)[C@@H]1O2	-5
C[C@@H]1CN([C@@H](C)CO)C(=O)CCCn2cc(nn2)CO[C@@H]1CN(C)S(C)(=O)=O	-3[25 µM]
O=C(NC1CCCCC1)[C@H]1[C@H](CO)[C@H]2Cn3c(cccc3=O)[C@H]2N1CC1CCCC1	7
O=C1CNC[C@@H]2[C@@H](c3ccc(C4=CCCC4)cc3)[C@H](CO)N12	-16[25 µM]
O=C(NC1=NCCS1)c1cc2ccccc2o1	63*
CN1C[C@H]2[C@@H](c3ccccc31)[C@H](CO)N2S(=O)(=O)c1ccccc1	-3[25 µM]
Oc1ccc(CN2CCCc3ccccc32)c2cccnc12	11
CC(C)c1cccc(NC(=O)C[C@H]2CC[C@H]3[C@@H](COc4ccc(NS(=O)(=O)c5ccccc5Cl)cc4C(=O)N3C)O2)c1	24[25 µM]
